The source of these data is PubChem BioAssay (NCATS).

Records with an inconclusive call do not appear. Where a call stands in place of a potency, no number is given. Active and inactive are the calls of the source. Calls follow the shape of the dose curve; as a rule, active = well fitted cell-killing curve with a large enough effect; inconclusive = small, poorly fitted or top-dose-only effect, or effect the other way; inactive = flat fitted curve, though single readings scatter.

For this assay, the system named is Tov112D. Nature of the assay: Primary qHTS to identify gynecologic anti-cancer compounds using libraries of approved drugs and bioactive compounds (AID 1345084). Also: nearly all actives have a fitted effect of over 55% in size. The note with it: Gynecologic cancer cell panel viability, ATPlite luminescence, 48 h; series mostly up to 57.5 µM. Put shortly: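 Measured: luminescence after ATPlite addition (15 min, RT). Exposure: 48 h, 37 C, 5% CO2.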
In general terms: qHTS replaces the single test concentration by a dilution series.
`CCN1CCCC1CNC(=O)C(O)(c1ccccc1)c1ccccc1` (stereo unspecified): the Potency entry is “inactive”. The same measure for `O=C(CCCCl)c1ccc(F)cc1`: “inactive”. The same measure for `CCOC(=O)C1(c2ccccc2)CCN(CCc2ccc(N)cc2)CC1`: “inactive”; for `COc1ccc(CN2CCNCC2)c(OC)c1OC`: “inactive”; for `CN(C)CCc1c[nH]c2cccc(O)c12`: “inactive”.

Regarding `CC(Cc1ccccc1)NCCCCl` (stereo unspecified), the Potency entry was “inactive”. The same measure for `O=C1CN2CCOC2(c2ccccc2Cl)c2cc(Cl)ccc2N1` (stereo unspecified): “inactive”; for `Sc1ccccc1Cl`: “inactive”. The entry for `COc1cc(CC#N)cc(OC)c1OC` is “inactive”; for `C1CN2CCC1CC2` it is “inactive”.

In the case of `C[C@]12CC[C@H]3[C@@H](CC=C4C[C@@H](O)CC[C@@]43C)[C@@H]1CC[C@@H]2O`, the Potency entry was “inactive”.

`CC1COC2(c3ccccc3Cl)c3cc(Cl)ccc3NC(=O)CN12` (stereo unspecified): the Potency entry is “inactive”. The entry for `COP(=O)(OC)OC=C(Cl)Cl` is “inactive”; for `CN1C2CCC(C)(C)C1CC(OC(=O)C(O)(c1cccs1)c1cccs1)C2` (stereo unspecified) it is “inactive”; for `CC1Sc2c(C(=O)O)c(=O)c3cc(F)c(N4CCNCC4)cc3n21` (stereo unspecified) it is “inactive”. Regarding `ClCCCN1CCN(c2cccc(Cl)c2)CC1`, the Potency entry was “inactive”.

With `Clc1ccc(CSC(Cn2ccnc2)c2ccc(Cl)cc2Cl)cc1` (stereo unspecified), the Potency entry was “inactive”. The same measure for `CC[C@H]1C[C@H]2[C@@H]3CCC4=CC(=O)CC[C@@H]4[C@H]3CC[C@]2(C)[C@H]1O`: “inactive”. The same measure for `CCC(=O)C(CCN(C)C)(c1ccccc1)c1ccccc1`: “inactive”. The same measure for `CN1CCc2cc(Cl)c(O)cc2[C@H]2c3ccccc3CC[C@@H]21`: “inactive”. For `CC#C[C@]1(O)CC[C@H]2[C@@H]3C[C@H](C)C4=CC(=O)CC[C@]4(C)[C@H]3CC[C@@]21C`, the Potency result is “inactive”.
